Only some compounds are listed: those with a hit (about 3.9% of all), similar ones and a draw of the others.
Anthrax LF prot: blocks Bacillus anthracis lethal factor protease; P15917; multiplex microsphere protease cleavage assay, LF; inhibition, % at 10 µM; 360,000 tested, 0.12% active; further: plate controls were buffer without enzyme for full effect and enzyme alone for no effect
Bead autofluor: compound fluorescence in toxin protease inhibitor counterscreen; compound autofluorescence counterscreen, microsphere flow cytometry; stronger effect = higher value; fluorescence intensity (test concentration not listed); 360,000 tested, 3.1% active; in the data active means fluorescence intensity above about 16000; inconclusive means no clear call, values can overlap the other calls
BoNT-A LC inh2: BoNT A light chain protease inhibition. multiplex microsphere protease substrate cleavage, flow cytometry. inhibition, % at 10 µM. 360,000 tested, 0.17% active; further: plate controls were buffer without enzyme for full effect and enzyme alone for no effect
BoNT-F LC inh: blocks Botulinum neurotoxin F light chain protease; inhibition, % at 10 µM; 360,000 tested, 0.22% active; Multiplex microsphere protease cleavage assay, flow cytometry; AID 588497; in the data active means inhibition above about 35%, passing the limit was not always enough; inconclusive means no clear call, values can overlap the other calls; further: plate controls were buffer without enzyme for full effect and enzyme alone for no effect
CCHF vOTU inh-1: blocks the CCHF virus ovarian tumor domain protease; inhibition, % at 11.5 µM; 370,000 tested, 0.55% active; CCHFV vOTU protease, Pep-AMC fluorescence; in the data active means inhibition above about 30%; further: 0% = vehicle wells with enzyme and 100% = no enzyme wells
SARS 3CLpro inh: SARS-CoV 3CLpro protease inhibition; P0C6X7; AID 1706; recombinant SARS-CoV 3CLpro, quenched FRET peptide cleavage; inhibition, % at 6 µM; 290,000 tested, 0.14% active; in the data active means inhibition above about 12%
CCHF vOTU inh-2: confirmation of CCHF virus vOTU protease inhibitors; Recombinant CCHFV vOTU, Pep-AMC fluorescence; 1,900 tested, 17% active; AID 686976; inhibition, % at 11.5 µM; shares compounds with CCHF vOTU inh-1; in the data active means inhibition above about 30%
The depositor's hits bear a star; ? = inconclusive; . = not tested or not shown. Unless noted, no stated cut-off is given here; in the data, active means inhibition above about 30%; inconclusive means no clear call, values can overlap the other calls; inactive means below that.

SMILES | Anthrax LF prot | Bead autofluor | BoNT-A LC inh2 | BoNT-F LC inh | CCHF vOTU inh-1 | SARS 3CLpro inh | CCHF vOTU inh-2
Nc1ccc2c(C(F)(F)F)cc(C(F)(F)F)nc2n1 | 0.4 | 3366 | 1.5 | 2.2 | -221.7 | 4.0 | .
COc1ccc(S(=O)(=O)n2nc(OC(=O)c3cccs3)cc2NC(=O)c2cccs2)cc1 | -6.4 | 3618 | -0.1 | -0.5 | -0.8 | 5.9 | .
COC(=O)[C@@]12C[C@@H](CC(=O)NCc3cccc(C(F)(F)F)c3)C(=O)N(Cc3cccc4ccccc34)C1=CCC(C)(C)C2 | . | . | . | . | 30.9* | . | 1.3
Cc1cc(C)n2nc(C(=O)NCc3ccccc3)cc2n1 | -1.2 | 8310 | -1.7 | -5.7 | -27.0 | -3.4 | .
COC(=O)c1cc(NC(=O)CN(c2ccc3c(c2)OCO3)S(C)(=O)=O)ccc1Cl | -2.7 | 3407 | 0.5 | -0.7 | 9.3 | 1.0 | .
Cc1ccc(S(=O)(=O)/N=C2\C=C(Nc3cccc(C(=O)O)c3)C(=O)c3ccccc32)c(C)c1 | 0.6 | 5406 | 0.4 | 0.4 | 113.9* | 7.6 | 112.2*
O=C1C(Cl)=C(NC(=O)c2ccccc2)C(=O)C(Cl)=C1NC(=O)c1ccccc1 | -5.4 | 3660 | 2.9 | -12.3 | 96.9* | -4.1 | -7.8
Cc1ccc(OCC(=O)NNC(=O)c2cc(S(=O)(=O)N(C)C)ccc2N2CCCC2)cc1 | 1.1 | 3815 | 0.1 | -1.8 | 32.6* | . | -15.2
COc1ccc2ccccc2c1CN1CCSCC1 | -15.8 | 13289 | -41.6 | ? | -2.0 | 3.5 | .
C=CCn1c(O)c(C(CC)=Nc2ccc(N(C)C)cc2)c(=O)[nH]c1=O | -12.9 | 4262 | 0.4 | 1.5 | 38.2* | 2.0 | -20.7
CCCNC(=O)C1(C)CCN(C(=O)c2ccc3c(c2)CCO3)C1 (stereo not drawn) | 4.5 | 3093 | -0.6 | 6.0 | 6.4 | . | .
CCOc1ccc(C2C3=C(CCCC3=O)Nc3nc(C(F)(F)F)nn32)cc1OC (stereo not drawn) | -4.9 | 2313 | 0.7 | -1.1 | 20.2 | 2.0 | .
CCCCn1c(NS(=O)(=O)c2ccccc2)c(C(=O)OCC)c2nc3ccccc3nc21 | 2.1 | 2199 | 5.9 | -22.1 | 34.8* | 1.1 | 74.1*
CS(=O)(=O)N(CC(=O)Nc1ccc(Br)cc1)C1CCCCC1 | -25.7 | 4182 | ? | ? | 11.6 | 3.4 | .
COCCOc1ccc(C(F)(F)F)cc1NC(=O)CN1C(=O)NC(C)(c2ccc3c(c2)OCO3)C1=O (stereo not drawn) | -4.3 | 5824 | -0.2 | 4.3 | 30.8* | . | -20.2
CCN(CC)S(=O)(=O)c1ccc(-c2nnc(SCC(=O)N3CCOCC3)o2)cc1 | -0.8 | 10108 | 0.4 | 0.9 | 5.4 | 3.1 | .
O=C(Cc1ccccc1)Nc1ccc(N2CCCC2)cc1 | -28.9 | 3816 | 2.2 | -198.0 | 7.4 | -2.6 | .
CCOC(=O)c1ccc(-c2c(-c3ccc4c(c3)OCO4)noc2C)cc1F | -1.7 | 4211 | -0.5 | -1.6 | 13.6 | -1.1 | .
COc1ccc(C2C(C(=O)N3CCN(C)CC3)c3cc(OC)c(OC)cc3C(=O)N2C)cc1 (stereo not drawn) | -5.3 | 4172 | -0.3 | -6.0 | 11.7 | -1.9 | .
CC(OC(=O)c1cc(S(=O)(=O)N(C)C)ccc1N1CCCC1)C(=O)NCc1ccccc1 (stereo not drawn) | 2.6 | 4576 | 2.2 | 2.9 | -2.6 | -4.8 | .
NC1=C(Cl)C(=O)c2ccc(S(N)(=O)=O)cc2C1=O | -5.3 | 3787 | -0.1 | 0.0 | 102.8* | . | 99.5*
C[C@@H](NC(=O)c1nc[nH]c1C(=O)N[C@@H](CCCCNC(=O)OC(C)(C)C)C(=O)OC(C)(C)C)c1ccccc1 | -4.0 | 4057 | 0.0 | 4.5 | 34.7* | 3.5 | 4.6
O=C(NC(Cc1ccccc1)C(=O)O)/C(=C/c1ccc([N+](=O)[O-])cc1)NC(=O)c1ccccc1 (stereo not drawn) | -1.3 | 5590 | 4.8 | 17.5 | -1.6 | 1.8 | .
CCc1nnc(N/N=C/c2cc(C)c(C)cc2C)n1N | -11.9 | 4027 | -9.0 | ? | 74.5* | -3.0 | -21.5
CC1(C(=O)NCc2ccc(C(F)(F)F)cc2)CCN1Cc1c(F)cccc1F (stereo not drawn) | -1.8 | 3616 | -0.2 | -6.5 | 31.5* | . | 4.5
SMILES | Anthrax LF prot | Bead autofluor | BoNT-A LC inh2 | BoNT-F LC inh | CCHF vOTU inh-1 | SARS 3CLpro inh | CCHF vOTU inh-2
CC12CC(c3ccccc3O1)C(C(=O)OCc1ccccc1)C(=O)N2 (stereo not drawn) | -1.6 | 7380 | -2.2 | -14.8 | 38.2* | 0.2 | -2.7
COCCNC(=O)C1(C)CCCN(Cc2ccc(-c3ccccc3)o2)C1 (stereo not drawn) | -5.0 | 3043 | -0.3 | -7.5 | -6.3 | . | .
CSc1ccc(/C=N\Nc2nncn2N)cc1 | 12.3 | 3739 | -1.0 | 15.9 | 101.5* | 0.3 | -7.0
O=C1NC(c2cccc3ccccc23)Nc2ccccc21 (stereo not drawn) | -1.3 | 4278 | 0.3 | -0.1 | -12.5 | . | .
CSc1nc2ccc(Br)cc2[nH]1 | -2.8 | 4612 | -1.0 | -5.0 | -3.2 | 0.6 | .
COc1ccc(-n2[nH]c(C)cc2=O)cc1 | . | . | . | . | 33.5* | -3.2 | -26.6
O=C(NC(NC1CCS(=O)(=O)C1)C(=O)c1cccs1)c1ccccc1 (stereo not drawn) | . | . | . | . | 2.3 | -0.2 | .
CC1CCN(c2ccc(/C=N\Nc3nncn3N)cc2[N+](=O)[O-])CC1 | -5.3 | 2039 | -0.6 | -21.1 | 87.8* | -2.6 | 11.7
CCOc1cc(/C=N/Nc2nnc(C)n2N)ccc1O | -4.3 | 3111 | 0.7 | 9.3 | 116.7* | -4.0 | 5.2
O=C(N[C@@H](Cc1ccccc1)C(=O)N1CCC2CCN(S(=O)(=O)c3ccccc3)CC21)[C@@H]1CCCN1 (stereo partly drawn) | . | . | . | . | 1.8 | . | .
O=C(CCc1ccc(S(=O)(=O)N2CCOCC2)cc1)Nc1ccc(F)c(F)c1F | -2.5 | 5977 | 2.3 | 0.2 | 34.7* | . | -15.5
COC(=O)c1cc(S(=O)(=O)NCC2CCN(CCc3cccs3)CC2)c[nH]1 | 2.2 | 6907 | 0.0 | 10.7 | 8.8 | -0.7 | .
CN(C(=O)c1ccc(NC(=O)Cc2cccc(NC(=O)C3CCN(C(=O)C4CCCCC4)CC3)c2)cc1)C1CC1 | -4.4 | 2907 | -0.1 | -2.3 | 34.5* | . | -21.3
CC(C)CC(=O)NC(=S)Nc1ccccc1C(F)(F)F | -3.2 | 2549 | -0.6 | -6.3 | -7.5 | -2.2 | .
O=C(CCc1ccccc1)Nc1ccc(F)cc1F | -6.9 | 4987 | 0.0 | 7.1 | 9.8 | 0.9 | .
CNC(C)c1cc(OC)ccc1OC (stereo not drawn) | -2.6 | 8908 | 1.3 | 13.6 | 5.0 | 0.8 | .
O=C(Cc1ccc(NC(=O)C2CCCN(C(=O)c3ccccc3)C2)cc1)Nc1cccc(C(=O)N2CCCCC2)c1 (stereo not drawn) | . | . | . | . | 32.3* | . | -20.8
O=S(=O)(c1cccc(S(=O)(=O)N2CCC(Cc3ccccc3)CC2)c1)N1CCOCC1 | 2.9 | 4080 | 1.3 | 6.5 | 15.4 | -4.6 | .
COc1cccc(NP(=O)(Oc2ccccc2)Oc2ccccc2)c1 | 2.0 | 2129 | -0.8 | -5.5 | 29.9* | 2.6 | 5.1
CC(NC(=O)C(C)N1c2cccc3cccc(c23)S1(=O)=O)c1ccccc1 (stereo not drawn) | -2.6 | 5392 | -0.4 | -1.4 | 31.7* | 4.7 | -18.1

Compound activity (PubChem)
